This note sets out measurements from PubChem BioAssay (NCATS).

Several values for one entry are separate records, joined by “and”; a condition that tells them apart may be missing. Equal values may be shown once. Inconclusive results are not listed. Some structures have more than one record in an assay (separate samples or runs), and their calls can disagree. Activity calls are given as the source filed them. Unless noted, calls come from the whole dose curve; as a rule, active = well fitted curve in the direction sought with a large enough effect; inconclusive = small, poorly fitted or top-dose-only effect, or another doubt; inactive = no such curve, though single readings can be large; an effect the other way counts as inactive or inconclusive.

Assay [1] has as its target Cytochrome P450 2D6 (Homo sapiens) (UniProt P10635). The assay can be described thus: qHTS Assay for Inhibitors and Substrates of Cytochrome P450 2D6 (AID 891). Note: nearly all actives have a fitted effect of over 60% in size. Note: potency is the fitted concentration of half-maximal effect. The essentials: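 Human CYP2D6 (5 nM) with 30 uM Luciferin-ME EGE (at Km) in 100 mM KPO4, compound preincubated 10 min, then NADPH regeneration system for 60 min at room temperature. Luciferin read by luminescence; normalized to 1.43 uM quinidine.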
(In general: Quantitative high-throughput screening tests each substance at several concentrations.)

The nature of assay [2]: Cell Viability - NIH 3T3 (AID 541).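 Note: plate controls were DMSO alone for no effect and tamoxifen positive control for full effect; nearly all actives have a fitted effect of over 25% in size.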 The conditions noted are these: NIH 3T3 cell viability, qHTS; activity change, negative = cytotoxicity: at 92.2 µM (top of the series). The essentials:
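Luminescent ATP signal (CellTiter-Glo) served as the viability read-out after NIH 3T3 cells were exposed to compounds over a concentration range for 40 hr at 37 °C. Hill-equation modelling of concentration-response data gave AC50.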

A short description of assay [3]: Cell Viability - SH-SY5Y (AID 544).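 Note: 0% = DMSO alone and -100% = 100 µM tamoxifen; nearly all actives have a fitted effect of over 55% in size.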 Put shortly:
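Luminescent ATP read-out (CellTiter-Glo) measures loss of viable SH-SY5Y neuroblastoma cells after 40 hr compound exposure at 37 °C. AC50 values derive from standard Hill modelling of qHTS concentration-response data.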

A short description of assay [4]: Cell Viability - LYMP2-001 (AID 921).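 Note: cells exposed to compound for 24 h at 37 °C; 0% = DMSO only and full inhibition = tetraoctylammonium bromide control wells; nearly all actives have a fitted effect of over 70% in size.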 Put shortly:
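Human lymphoblastoid LYMP2-001 cells, 2500 per well, in complete medium, treated 24 h at 37 C. Viability from cellular ATP by CellTiter-Glo luminescence; AC50 from Hill-equation fits of qHTS concentration-response.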

Assay [5] is described as follows: Cell Viability - LYMP2-004 (AID 966).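 Note: cells exposed to compound for 24 h; plate controls were DMSO only for no effect and tetraoctylammonium bromide control for full effect; nearly all actives have a fitted effect of over 65% in size.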 Put shortly: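 Cells seeded 2500/well, rested 5 hr at 37 C, dosed across a concentration series, incubated 24 hr at 37 C, then CellTiter-Glo added for 30 min at room temperature and luminescence read. Hill fitting gave AC50.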
Assay [6] can be described thus: Cell Viability - LYMP2-012 (AID 982).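 Note: cellular ATP by luciferase luminescence where a drop means cytotoxicity; cells exposed to compound for one day before reading; 0% = DMSO only and full loss = 92 µM tetraoctylammonium bromide; nearly all actives have a fitted effect of over 55% in size.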
Assay [7] can be described thus: Cell Viability - LYMP2-024 (AID 988).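 Note: plate controls were DMSO only for no effect and 92 µM tetraoctylammonium bromide for full effect; nearly all actives have a fitted effect of over 60% in size.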 Put shortly: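 Steps: seed 2500 cells/well, 5 hr 37 C; add compound, 24 hr 37 C; add CellTiter-Glo, 30 min room temperature; read luminescence. AC50 derived by Hill modelling of concentration-dependent ATP loss.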
Assay [8] deals with Estrogen receptor (Homo sapiens) (UniProt P03372). The assay can be described thus: qHTS assay for small molecule agonists of estrogen receptor alpha signaling (AID 588514; calls by dose curve;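 note: 0% = vehicle only and 100% = reference agonist; nearly all actives have a fitted effect of over 70% in size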). Put shortly:
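Cells were plated at 5000/well, incubated 4 hrs at 37 C, dosed with compound titration series, incubated 18 hrs at 37 C, loaded with CCF4 dye for 2 hrs at RT, then fluorescence was read.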

The target in assay [9] is Peroxisome proliferator-activated receptor gamma (Homo sapiens) (UniProt P37231). As to the kind of experiment: qHTS assay for small molecule antagonists of peroxisome proliferator-activated receptor gamma signaling (AID 588537; active = well fitted inhibition curve with a large enough effect in the signal ratio, with a control signal flat, not every such curve was filed as active; the % refers to the signal ratio;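 note: reporter cells co-stimulated with 50 nM rosiglitazone agonist during compound treatment; % of control where 0% means no effect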). The essentials:
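Antagonist mode, beta-lactamase reporter in HEK293; charcoal/dextran FBS 1%; 3000 cells/well, 37 C 6-6.5 h; cpd titration + rosiglitazone 50 nM final, 16 h 37 C; CCF4, 2 h RT; 460/530 nm; Hill fit → IC50, efficacy.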

Assay [10] in a line: qHTS assay for small molecule agonists of retinoid X receptor alpha signaling (AID 588544; calls by dose curve;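 for activation: 0% = DMSO basal wells and 100% = reference agonist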). The conditions noted are these: HEK293T RXRa-UAS-bla, beta-lactamase reporter, 18 h; 530 nm emission.
Assay [11] deals with Retinoic acid receptor RXR-alpha (Homo sapiens) (UniProt P19793). The description is as above.
Retinoic acid receptor RXR-alpha (Homo sapiens), sequence (P19793 whole entry, looked up): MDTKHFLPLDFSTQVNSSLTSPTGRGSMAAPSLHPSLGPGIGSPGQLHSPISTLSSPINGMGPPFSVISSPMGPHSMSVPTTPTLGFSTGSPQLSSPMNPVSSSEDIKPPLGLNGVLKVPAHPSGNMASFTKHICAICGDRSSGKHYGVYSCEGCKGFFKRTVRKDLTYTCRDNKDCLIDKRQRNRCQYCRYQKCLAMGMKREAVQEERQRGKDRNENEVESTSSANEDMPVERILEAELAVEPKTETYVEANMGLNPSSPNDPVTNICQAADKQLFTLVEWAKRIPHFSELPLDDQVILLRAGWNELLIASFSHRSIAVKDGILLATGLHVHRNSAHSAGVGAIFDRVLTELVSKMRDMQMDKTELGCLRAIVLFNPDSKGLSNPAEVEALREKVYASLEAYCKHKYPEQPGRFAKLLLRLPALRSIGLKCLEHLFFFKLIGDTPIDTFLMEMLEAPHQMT
Assay [12] can be described thus: qHTS assay for small molecule agonists of the antioxidant response element (ARE) signaling pathway (AID 651741; active = well fitted activation curve with a large enough effect in the signal ratio; the % refers to the signal ratio; note: potency is the fitted concentration of half-maximal effect; for activation: % of control where 0% means no effect). The essentials:
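Quantitative HTS in HepG2 cells stably expressing an ARE-beta-lactamase reporter; 16 h compound exposure at 37 C, followed by 2 h room-temperature incubation with LiveBLAzer B/G FRET substrate and fluorescence measurement.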

Assay [13] has as its target Tumor necrosis factor (Homo sapiens) (UniProt P01375). The assay can be described thus: qHTS assay to identify small molecules that stimulate Tumor Necrosis Factor-alpha (TNF-alpha) secretion (AID 651757; active = well fitted curve in the direction sought with a large enough effect in the signal ratio; the % refers to the signal ratio; note: 0% is about no effect). Put shortly: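 Read-out is HTRF, a TR-FRET sandwich of cryptate- and XL665-labeled anti-TNF-alpha antibodies detecting cytokine secreted by THP-1 cells. Cells had been incubated with test compounds at 37 C for 17 hrs beforehand.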

Assay [14] can be described thus: qHTS assay for small molecule activators of the human pregnane X receptor (PXR) signaling pathway (AID 720659; call rule not given here; note: 0% is about no effect).
In assay [15] the target is Bile acid receptor (Homo sapiens) (UniProt Q96RI1). As to the kind of experiment: qHTS assay for small molecule antagonists of farnesoid X receptor signaling (AID 588526; calls by dose curve; note: % is set by controls: 0 for no effect and ±100 for the full control effect). The essentials: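 Beta-lactamase reporter antagonist mode: HEK293T FXR-UAS-bla cells, titrated compound, CDCA stimulation, 16 h 37 C, CCF4 dye 2 h RT. Data normalized to CDCA 50 uM and DMSO; Hill-fit IC50.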
Bile acid receptor (Homo sapiens), sequence (Q96RI1 whole entry, looked up): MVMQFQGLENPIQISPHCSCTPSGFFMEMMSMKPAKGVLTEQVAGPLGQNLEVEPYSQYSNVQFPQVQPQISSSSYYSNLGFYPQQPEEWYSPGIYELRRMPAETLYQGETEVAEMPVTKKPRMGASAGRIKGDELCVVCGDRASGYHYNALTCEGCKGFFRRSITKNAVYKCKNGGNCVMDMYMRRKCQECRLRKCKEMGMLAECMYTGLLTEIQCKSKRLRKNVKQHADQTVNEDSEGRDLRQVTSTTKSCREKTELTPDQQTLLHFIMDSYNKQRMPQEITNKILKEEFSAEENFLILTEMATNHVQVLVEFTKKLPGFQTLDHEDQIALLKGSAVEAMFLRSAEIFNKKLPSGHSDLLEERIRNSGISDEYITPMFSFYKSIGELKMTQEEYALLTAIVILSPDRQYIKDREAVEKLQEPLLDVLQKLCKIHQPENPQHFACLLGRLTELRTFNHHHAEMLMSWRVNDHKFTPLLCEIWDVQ

Assay [16] addresses Glucocorticoid receptor (Homo sapiens) (UniProt P04150). The assay can be described thus: qHTS assay for small molecule antagonists of glucocorticoid receptor signaling (AID 588533; active = well fitted inhibition curve with a large enough effect in the signal ratio, with a control signal flat, not every such curve was filed as active; the % refers to the signal ratio;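 note: cells stimulated with 2 nM dexamethasone as agonist; % is set by controls: 0 for no effect and ±100 for the full control effect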). The essentials: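 Antagonist-mode qHTS: compound titrations added to GRE-bla HeLa cells, then dexamethasone 2 nM final; 18 h, 37 C. CCF4 FRET fluorescence normalized to dexamethasone and DMSO; IC50 from Hill fit.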

Assay [17] deals with Thyroid hormone receptor beta (Homo sapiens) (UniProt P10828). As to the kind of experiment: qHTS assay for small molecule antagonists of thyroid hormone receptor beta signaling (AID 588547; active = well fitted inhibition curve with a large enough effect in the signal ratio, with a control signal flat, not every such curve was filed as active; the % refers to the signal ratio;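 note: cells stimulated with 0.4 nM T3 agonist during compound exposure; % is set by controls: 0 for no effect and ±100 for the full control effect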). The conditions noted are these: TR-UAS-bla HEK293, beta-lactamase ratio, antagonist mode, 18 h. The essentials: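 Inhibition of T3-driven (0.4nM final) beta-lactamase reporter activity was measured over 0.59 nM to 92 uM compound after 18 h at 37 C. The cells were GripTite HEK293 TR-UAS-bla in charcoal/dextran-stripped serum, with CCF4 ratio read-out and IC50 from Hill fits.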
Thyroid hormone receptor beta (Homo sapiens), sequence (P10828 whole entry, looked up): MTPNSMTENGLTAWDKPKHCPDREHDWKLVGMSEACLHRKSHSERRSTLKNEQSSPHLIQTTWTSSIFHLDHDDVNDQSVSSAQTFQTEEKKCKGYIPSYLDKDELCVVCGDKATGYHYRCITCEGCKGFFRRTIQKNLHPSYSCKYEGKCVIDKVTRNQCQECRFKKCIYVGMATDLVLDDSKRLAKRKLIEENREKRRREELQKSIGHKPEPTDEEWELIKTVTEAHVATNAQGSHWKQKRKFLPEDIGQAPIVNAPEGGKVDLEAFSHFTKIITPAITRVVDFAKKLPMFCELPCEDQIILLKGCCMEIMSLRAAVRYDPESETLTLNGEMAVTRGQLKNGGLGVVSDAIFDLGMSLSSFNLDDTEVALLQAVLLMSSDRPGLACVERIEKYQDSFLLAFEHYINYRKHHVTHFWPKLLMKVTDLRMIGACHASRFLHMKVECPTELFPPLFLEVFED

A short description of assay [18]: qHTS assay for small molecule disruptors of the mitochondrial membrane potential - 1 hr assay (AID 651754; calls by dose curve; note: % is set by controls: 0 for no effect and ±100 for the full control effect; nearly all actives have a fitted effect of over 35% in size). The essentials:
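HepG2, 2,000 cells/well, overnight attachment; cpd or DMSO 1 hr, 37C/5% CO2; Mito-MPS dye 30 min, 37C; fluorescence monomer (490/535) and aggregate (540/590).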

Assay [19] can be described thus: qHTS assay for small molecule activators of the nuclear factor-kappa B (NF-kB) signaling pathway (AID 651749; active = well fitted activation curve with a large enough effect in the signal ratio; the % refers to the signal ratio; note: % of control where 0% means no effect). The conditions noted are these: NF-kB-bla ME-180 cells, beta-lactamase FRET ratio, 16 h; stronger effect = higher value. The essentials:
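Readout: beta-lactamase reporter driven by an NF-kB response element, detected fluorescently as loss of FRET. Cells were the ME-180 line, treated 16 hr at 37C with pin-transferred compound.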

The target in assay [20] is Peroxisome proliferator-activated receptor alpha (Homo sapiens) (UniProt Q07869). As to the kind of experiment: qHTS assay for small molecule agonists of the peroxisome proliferator-activated receptor alpha (PPARalpha) signaling pathway (AID 651778). Note: % of control where 0% means no effect. The conditions noted are these: PathHunter PPARalpha complementation, chemiluminescence, 6 h; max response: stronger effect = higher value. Put shortly:
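Chemiluminescence from complemented enzyme reported PPARalpha activation in cells after 6 hr of compound treatment at 37 C. The detection reagent was incubated for 60 min at room temperature, and compounds were scored as agonists.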

Estrogen receptor (Homo sapiens), sequence (P03372 whole entry, looked up): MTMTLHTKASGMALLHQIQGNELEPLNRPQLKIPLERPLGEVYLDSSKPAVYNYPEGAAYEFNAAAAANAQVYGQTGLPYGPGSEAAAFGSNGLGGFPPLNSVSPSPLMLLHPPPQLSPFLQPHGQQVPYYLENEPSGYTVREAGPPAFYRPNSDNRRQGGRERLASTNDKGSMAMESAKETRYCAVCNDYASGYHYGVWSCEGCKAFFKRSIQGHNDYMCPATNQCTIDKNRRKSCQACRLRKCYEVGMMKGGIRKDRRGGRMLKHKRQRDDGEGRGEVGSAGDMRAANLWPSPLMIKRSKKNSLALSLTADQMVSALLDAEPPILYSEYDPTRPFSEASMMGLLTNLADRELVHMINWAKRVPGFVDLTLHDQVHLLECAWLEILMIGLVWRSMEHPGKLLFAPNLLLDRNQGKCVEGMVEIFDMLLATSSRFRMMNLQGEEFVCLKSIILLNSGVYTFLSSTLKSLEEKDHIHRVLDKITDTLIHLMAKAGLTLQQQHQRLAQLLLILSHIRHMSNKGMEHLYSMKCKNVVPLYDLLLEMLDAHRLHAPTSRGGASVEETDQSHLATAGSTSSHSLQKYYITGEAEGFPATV
Tumor necrosis factor (Homo sapiens), sequence (P01375 whole entry, looked up): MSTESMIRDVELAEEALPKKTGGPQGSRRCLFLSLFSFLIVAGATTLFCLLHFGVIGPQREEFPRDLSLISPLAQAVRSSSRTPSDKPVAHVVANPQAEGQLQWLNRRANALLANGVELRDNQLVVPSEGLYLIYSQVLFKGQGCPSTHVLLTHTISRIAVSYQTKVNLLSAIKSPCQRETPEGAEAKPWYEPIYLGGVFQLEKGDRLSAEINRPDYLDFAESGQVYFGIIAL
Glucocorticoid receptor (Homo sapiens), sequence (P04150 whole entry, looked up): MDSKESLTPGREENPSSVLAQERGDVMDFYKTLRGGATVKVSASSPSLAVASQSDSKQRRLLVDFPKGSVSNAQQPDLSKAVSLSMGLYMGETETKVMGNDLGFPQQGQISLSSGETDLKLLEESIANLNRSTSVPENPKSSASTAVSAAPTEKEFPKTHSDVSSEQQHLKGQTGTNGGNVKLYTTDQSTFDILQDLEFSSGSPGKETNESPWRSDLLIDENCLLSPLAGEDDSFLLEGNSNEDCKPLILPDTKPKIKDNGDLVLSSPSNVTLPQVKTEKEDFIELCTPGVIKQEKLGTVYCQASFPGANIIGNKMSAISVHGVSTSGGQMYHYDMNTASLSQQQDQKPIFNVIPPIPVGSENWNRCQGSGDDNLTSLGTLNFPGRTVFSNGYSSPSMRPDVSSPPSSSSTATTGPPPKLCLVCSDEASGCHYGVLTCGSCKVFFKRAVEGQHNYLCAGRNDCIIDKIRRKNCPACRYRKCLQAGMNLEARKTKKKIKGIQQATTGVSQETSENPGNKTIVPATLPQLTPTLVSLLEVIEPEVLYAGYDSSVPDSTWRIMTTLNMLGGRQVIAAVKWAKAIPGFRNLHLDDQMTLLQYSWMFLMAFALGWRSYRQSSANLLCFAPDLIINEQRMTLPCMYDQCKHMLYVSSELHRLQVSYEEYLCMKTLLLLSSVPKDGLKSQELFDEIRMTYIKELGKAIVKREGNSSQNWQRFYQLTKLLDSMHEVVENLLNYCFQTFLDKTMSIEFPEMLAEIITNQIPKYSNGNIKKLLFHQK
Peroxisome proliferator-activated receptor gamma (Homo sapiens), sequence (P37231 whole entry, looked up): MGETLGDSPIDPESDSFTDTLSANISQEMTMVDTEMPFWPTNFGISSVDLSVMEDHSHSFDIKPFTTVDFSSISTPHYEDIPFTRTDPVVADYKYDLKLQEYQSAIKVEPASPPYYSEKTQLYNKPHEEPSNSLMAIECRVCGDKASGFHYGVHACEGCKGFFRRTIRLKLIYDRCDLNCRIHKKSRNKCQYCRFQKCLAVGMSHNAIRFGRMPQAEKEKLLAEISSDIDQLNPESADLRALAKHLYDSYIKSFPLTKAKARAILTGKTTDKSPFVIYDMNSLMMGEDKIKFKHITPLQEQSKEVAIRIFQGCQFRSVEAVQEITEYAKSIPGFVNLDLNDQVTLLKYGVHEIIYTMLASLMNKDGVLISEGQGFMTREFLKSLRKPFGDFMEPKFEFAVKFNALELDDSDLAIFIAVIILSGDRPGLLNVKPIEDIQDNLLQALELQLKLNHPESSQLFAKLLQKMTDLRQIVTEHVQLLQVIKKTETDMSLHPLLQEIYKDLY
Peroxisome proliferator-activated receptor alpha (Homo sapiens), sequence (Q07869 whole entry, looked up): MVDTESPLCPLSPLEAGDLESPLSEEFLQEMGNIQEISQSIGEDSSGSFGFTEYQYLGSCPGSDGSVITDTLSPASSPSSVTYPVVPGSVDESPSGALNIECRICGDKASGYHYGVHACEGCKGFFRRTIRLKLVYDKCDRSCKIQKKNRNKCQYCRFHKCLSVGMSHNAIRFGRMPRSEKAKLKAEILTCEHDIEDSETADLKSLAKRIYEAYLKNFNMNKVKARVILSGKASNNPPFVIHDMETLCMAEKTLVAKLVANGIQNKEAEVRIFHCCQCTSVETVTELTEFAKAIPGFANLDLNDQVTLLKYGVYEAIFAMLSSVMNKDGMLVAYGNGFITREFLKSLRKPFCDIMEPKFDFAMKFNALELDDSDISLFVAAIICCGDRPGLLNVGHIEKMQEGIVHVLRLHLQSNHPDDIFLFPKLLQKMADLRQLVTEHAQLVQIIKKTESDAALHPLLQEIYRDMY
Cytochrome P450 2D6 (Homo sapiens), sequence (P10635 whole entry, looked up): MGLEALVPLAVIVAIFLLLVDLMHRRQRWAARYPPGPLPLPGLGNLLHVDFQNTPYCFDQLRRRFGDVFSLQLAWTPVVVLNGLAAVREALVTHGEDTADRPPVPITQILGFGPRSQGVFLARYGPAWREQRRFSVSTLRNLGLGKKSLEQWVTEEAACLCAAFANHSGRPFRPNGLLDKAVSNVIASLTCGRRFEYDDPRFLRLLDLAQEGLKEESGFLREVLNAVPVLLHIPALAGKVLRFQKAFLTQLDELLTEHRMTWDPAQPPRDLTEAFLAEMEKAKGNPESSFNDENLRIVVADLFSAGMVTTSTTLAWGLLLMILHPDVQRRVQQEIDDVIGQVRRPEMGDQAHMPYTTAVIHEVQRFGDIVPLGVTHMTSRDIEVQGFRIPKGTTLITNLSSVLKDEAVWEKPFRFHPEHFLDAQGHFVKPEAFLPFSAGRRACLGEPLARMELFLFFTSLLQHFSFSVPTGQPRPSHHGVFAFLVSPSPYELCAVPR

Turning to `COc1ccccc1CNc1cc(-c2cccnc2)ncn1`, the Potency in [1] is 5.01 µM (active).
`O=C(O)c1ccccc1`: the Potency entry in [2], in [3], in [4], in [5], in assay [6] and in [7] was “inactive” throughout. The Potency entry in assay [8] and in [12] was “inactive” throughout. The outcome in assay [9], in [11], in [13] and in assay [14] was inactive. In assay [10], the max response is -9.66%.
Turning to `COc1ccc2[nH]cc(CCNc3ncncc3-c3ccccc3C)c2c1`, the Potency in assay [1] is 1.26 µM (active).
For `CCCCCCCCCCCCCC(=O)O`, the Potency entry in assay [3], in [5], in assay [6], in assay [7], in assay [8] and in assay [16] was “inactive” throughout. Besides, the Potency result in [12] and in [18] was “inactive” each time. The compound was called inactive in [15], in [9], in [11], in assay [13] and in assay [14]. In addition, in assay [10], the max response was 12.8% and -5.45%. In assay [17], the activity change % (negative = inhibition) was 8.19% (inactive) and 13.5% (inactive).
In the case of `C=CC(C)(CCC=C(C)C)OC(C)=O` (stereo not given), the Potency entry in [8], in [16] and in assay [12] was “inactive” throughout. The call in [15], in [9], in assay [11] and in assay [14] was inactive. Besides, the max response in assay [10] is -5.34%; in assay [20] it was -0.802% (inactive). Besides, in assay [17], the activity change % (negative = inhibition) is -2.58% (inactive). Besides, in [19], the activation is -0.624% (inactive).
Regarding `COc1cc(/C=C/c2ccccc2)oc(=O)c1`, the Potency entry in assay [5], in assay [6], in assay [7], in assay [16] and in [18] was “inactive” in each case. The compound was classed as inactive in assay [9]. In addition, the activity change % (negative = inhibition) in assay [17] was -8.32% (inactive). Further, in assay [20], the max response is -1.59% (inactive).
In the case of `CC1=C2[C@H](/C=C(\C)C(=O)O)CC[C@@H](C)[C@H]2CC1`, the Potency result in assay [2], in [3], in assay [4] and in [16] was “inactive” in each case. The compound was called inactive in assay [15], in assay [13] and in assay [14]. In addition, in assay [17], the activity change % (negative = inhibition) was 11.8% (inactive). Besides, the activation in assay [19] is -1.71% (inactive).
Consider `COc1ccc(/C=C/c2cc(OC)cc(=O)o2)cc1`, for which the Potency entry in assay [2], in assay [5], in assay [6], in assay [7], in assay [8] and in assay [18] was “inactive” in each case. Further, the outcome in assay [15] was inactive. Also, the activity change % (negative = inhibition) in assay [17] was -10.8% (inactive). In addition, the Potency in assay [12] was 1.88 µM (active). For the same compound, the activation in assay [19] is 1.78% (inactive). In assay [20], the max response is 9.34% (inactive).
Turning to `CN(C)c1ccc(-c2cncnc2NCCc2cnc[nH]2)cc1`, the Potency in [1] was 5.01 µM (active).
Regarding `C=C(C)C1CC=C(C)C(O)C1` (stereo not given), the Potency entry in assay [2], in assay [3], in assay [5], in [6], in assay [7] and in [8] was “inactive” in each case. Further, the Potency entry in assay [16] and in [18] was “inactive” in each case. The call in [9], in assay [11], in assay [13] and in [14] was inactive. In addition, the max response is -1.36% in assay [10] and -4.25% (inactive) in [20]. Moreover, the activity change % (negative = inhibition) in [17] was 0.818% (inactive). For the same compound, the activation in [19] was -0.16% (inactive).
For the compound `COc1ccc2[nH]cc(CCNc3ncncc3-c3ccccc3C(F)(F)F)c2c1`, the Potency in assay [1] is 2 µM (active).
As to `O=c1cc(-c2ccc(O)c(O)c2)oc2cc(O[C@@H]3O[C@@H](CO)[C@@H](O)[C@@H](O)[C@H]3O)cc(O)c12`, in assay [1], the Potency result was “inactive”.
`C=CCc1ccc(OC)c(OC)c1`: the Potency entry in assay [2], in assay [3], in assay [4], in [5], in assay [6] and in [7] was “inactive” in each case. Also, the Potency entry in assay [16] and in assay [18] was “inactive” in each case. The outcome in [15], in [9], in assay [11], in assay [13] and in assay [14] was inactive. For the same compound, the max response in assay [10] was -12.6% and 4.43%. Moreover, the activity change % (negative = inhibition) in assay [17] was 11.4% (inactive). Besides, the Potency in assay [12] was 33.5 µM (active) and inactive. Besides, the activation in [19] is -0.295% (inactive) and 0.286% (inactive).
For `CCCCCCCCCCCC(=O)O`, the Potency entry in [2], in [3], in [4], in [5], in [6] and in assay [7] was “inactive” each time. The Potency entry in [12] and in assay [18] was “inactive” each time. For the same compound, the compound was classed as inactive in assay [13]. In addition, the max response in assay [20] was 9.6% (inactive) and 16.5% (inactive).
